A number with no mark means an inactive call. Entries that show only a call come without a potency. The source made the active and inactive calls. Calls follow the shape of the full dose curve.
What follows are compounds tested against Muscarinic acetylcholine receptor M1 (Homo sapiens) (UniProt P11229) (assay: Cholinergic receptor muscarinic 1 (CHRM1) small molecule agonists, cell-based qHTS assay (AID 1963589; also: nearly all actives have a fitted effect of over 35% in size)). Conditions: CHRM1-CHO cells, agonist mode, calcium flux fluorescence; series mostly up to 76.8 µM.
Muscarinic acetylcholine receptor M1 (Homo sapiens), sequence (P11229 whole entry, looked up): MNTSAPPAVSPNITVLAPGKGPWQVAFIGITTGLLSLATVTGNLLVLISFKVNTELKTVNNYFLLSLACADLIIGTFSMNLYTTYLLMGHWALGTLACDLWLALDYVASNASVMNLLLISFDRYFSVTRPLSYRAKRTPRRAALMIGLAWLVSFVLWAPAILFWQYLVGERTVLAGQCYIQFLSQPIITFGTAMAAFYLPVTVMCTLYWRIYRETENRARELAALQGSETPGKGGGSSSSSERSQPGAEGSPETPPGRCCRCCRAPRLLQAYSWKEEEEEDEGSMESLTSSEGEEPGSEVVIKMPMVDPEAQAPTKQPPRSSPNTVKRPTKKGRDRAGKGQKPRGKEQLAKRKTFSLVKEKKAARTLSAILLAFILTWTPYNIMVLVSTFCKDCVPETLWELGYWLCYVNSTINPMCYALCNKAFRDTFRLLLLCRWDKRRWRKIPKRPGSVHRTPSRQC
From the text: National Center for Advancing Translational Sciences [NCATS]
Division of Preclinical Innovation [DPI]
U.S. Environmental Protection Agency [EPA]
National Institutes of Environmental Health Sciences [NIEHS]
National Toxicology Program [NTP]
U.S. Food and Drug Administration [FDA]
The CHRM1 is a muscarinic receptor. This receptor plays a crucial role in learning and memory processes and has long been identified as a promising therapeutic target for the improvement of cognitive decline in Alzheimer's disease (AD). The CHRM1-CHO cell line stably expressing human muscarinic acetylcholine receptor M1 (CHRM1) can be used for screening agonists and antagonists of interactions between CHRM1 and its ligands. The CHRM1-CHO Calcium Flux Assay is a homogeneous fluorescence-based assay for detecting the intracellular calcium level using FDSS kinetic plate reader system.
CHRM1-CHO cells were dispensed at 1000 cells/3uL/well in 1536-well black-clear bottom plates using a Multidrop Dispenser. After the assay plates were incubated at a 37 C/5% CO2 incubator for 18 h, 3 uL of Dye Loading Buffer was transferred to the assay plate by a Flying Reagent Dispenser. The assay plates were incubated at 37 C for 1h. For agonist mode, 23 nL of compounds dissolved in DMSO, positive controls or DMSO only was transferred to the assay plate by a pin tool. […] Each test compound was measured at 15 concentrations in three independent runs.
Potency is read from the fitted curve at half-maximal effect.

Structure (SMILES) | Potency | activation
Cc1ccc(Cl)cc1N | inactive | 
CCCCCCOC(=O)NC(=N)c1ccc(NCc2nc3cc(C(=O)N(CCC(=O)OCC)c4ccccn4)ccc3n2C)cc1 | inactive | 
O=C1NC2CCCCN2C12CCN(CCCN1c3ccccc3CCc3ccc(Cl)cc31)CC2 (stereo not given) | inactive | 
CCOCN(C(=O)CS(=O)(=O)O)c1c(C)cccc1CC | inactive | 
CCOc1ccc(NC(C)=O)cc1N | inactive | 
O=S(=O)(O)c1cc(O)c2ccc(Nc3ccccc3)cc2c1 | inactive | 
O=C1OC2(c3ccccc31)c1ccc(O)c(Br)c1Oc1c2ccc(O)c1Br | 24.5 µM (active) | 
CC(=O)O[Si](C)(OC(C)=O)OC(C)=O | inactive | 
Nc1cccnc1N | inactive | 
CCCC(C)C(=O)O (stereo not given) | inactive | 
CN(C)CCOc1ccc(/C(=C(/CCCl)c2ccccc2)c2ccccc2)cc1 | inactive | 
CCCCOC(=O)CO | inactive | 
Nc1ccc(N=Nc2ccccc2)c(N)c1 | inactive | 
Nc1ccc(N)c2c1C(=O)c1ccccc1C2=O | inactive | 
CC(C)N1C(=O)c2ccccc2C1=O | inactive | 
CCCC(=O)OC | inactive | 
[O-][n+]1ccccc1SSc1cccc[n+]1[O-] |  | 14.1% [at 15.8 µM]
O=c1cc(-c2ccccc2)oc2cc(O)cc(O)c12 | inactive | 
O=C(CC(=O)c1ccccc1)c1ccccc1 | inactive | 
Cc1ccc(O)c(N)c1 | inactive | 

Structure (SMILES) | Potency | activation
CCCCOC(=O)c1ccccc1 | inactive | 
O=C(Nc1ccc(C(=O)O)c(O)c1)c1ccccc1 | inactive | 
CCN(CC)CC1CCCCN1CC(=O)N1c2ccccc2C(=O)Nc2cccnc21 (stereo not given) | inactive | 
Cc1cccc(C(=O)O)c1O | inactive | 
COCCOC | inactive | 
C[C@H](CCC(=O)O)[C@H]1CC[C@H]2[C@@H]3CC[C@@H]4C[C@H](O)CC[C@]4(C)[C@H]3CC[C@]12C | inactive | 
CCN(CCC#N)c1ccccc1 | inactive | 
Cc1cccc(OCCOc2cccc(C)c2)c1 | inactive | 
CCCC1C(CC)=CC(CC)=CN1c1ccccc1 (stereo not given) | inactive | 
COc1cc2ncnc(Nc3ccc(F)c(Cl)c3)c2cc1OCCCN1CCOCC1 | inactive | 
Oc1c(Cl)cc(Cl)c2cccnc12 | inactive | 
Nc1ccc(Oc2ccc(N)c(N)c2)cc1 | inactive | 
CC(=O)OC(C)C[N+](C)(C)C (stereo not given) | 0.151 µM (active) | 
CO[C@]12C[C@@H](COC(=O)c3cncc(Br)c3)CN(C)[C@@H]1Cc1cn(C)c3cccc2c13 | inactive | 
Nc1cc(Cl)c([N+](=O)[O-])cc1O | inactive | 
C[C@]12CCC(=O)C=C1CC[C@H]1[C@@H]3CC[C@](O)(C(=O)CO)[C@@]3(C)C[C@H](O)[C@@]12F | inactive | 
CC(C)C(=O)OCCc1ccccc1 | inactive | 
CCCC1CCOC(C)S1 (stereo not given) | inactive | 
O=C(N/N=C/c1ccc([N+](=O)[O-])o1)c1ccc(O)cc1 | inactive | 
Cc1cc(C(=C2C=CC(=Nc3ccc(S(=O)(=O)O)cc3S(=O)(=O)O)C=C2)c2ccc(Nc3ccc(S(=O)(=O)O)cc3)cc2)ccc1N | inactive | 
